Here are results for 40 molecules from PubChem BioAssay (NCI).

Compounds without any hit were thinned out: in the full panel of roughly 83,000, 20% have a hit.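 Single-dose data. Exposure time 48 hours. Values below 10 considered active.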 Values without a mark were called inactive. Calls of active or inactive are those of the source.

In the test the test system is HL-60(TB) leukemia. Nature of the test: NCI-60 one-dose screen, 48 h (100 = growth as untreated, 0 = no growth, -100 = all killed). The settings on record: 10 µM unless noted.
In the case of `COc1cc2c3c(n(C4CCNCC4)c(=O)c2cc1OC)-c1cc2c(cc1C3=O)OCO2`, the growth is -50.3% (active).
As for `COc1ccc(C(C)C=O)cc1` (stereo not given), the growth was 96.9%.
The same measure for `CC[C@@](C)(NC(=O)[C@H](C)NC(=O)CCNC(=O)C(C)(C)NC(=O)[C@H](C)NC(=O)[C@@H]1CCCN1C(=O)[C@@](C)(CC)NC(=O)[C@H](Cc1ccccc1)NC(=O)C1CCCN1C(=O)C(C)(C)NC(=O)C1CCCN1C(=O)C(C)(C)NC(C)=O)C(=O)NCCC(=O)N[C@@H](CC(C)C)C(=O)NC(C)(C)C(=O)NCCC(=O)N[C@@H](CC(C)C)C(=O)NC(C)(C)C(=O)NC(C)(C)C(=O)N[C@@H](CC(C)C)C(=O)NCCC(=O)NCO` (stereo not given in full): -62.3% (active).
Under `Nc1ccc(F)cc1F` stands 97.9%.
Under `CC(O)COc1ccc(-c2ccccc2)cc1` (stereo not given) stands 102%; under `c1cc[n+](Cc2ccnc3ccccc23)cc1`, 84.7%; under `O=S(=O)(NCCCNc1nccc(-c2c(-c3cccc(F)c3)nc3sccn23)n1)c1cccc2ccccc12`, 53.9%.
On to `CC1(C)CC[C@]23CC[C@]4(C)[C@H](CC[C@@H]5[C@@]6(C)CCCNC(C)(C)[C@@H]6CC[C@]54C)[C@H]2[C@H]1OC3`, for which the growth was -65.5% (active).
Take `O=C(Nc1ccccc1C(F)(F)F)C1=NCCCCN1`: the growth is 99.8%.
The same measure for `O=c1c2cccc3c(Nc4c(F)cccc4F)ccc(c32)c2nc3ccccc3n12`: 85.9%; for `C=C(C)[C@@H]1CC[C@]2(C(=O)N3CCN(C)CC3)CC[C@]3(C)[C@H](CC[C@@H]4[C@@]5(C)C/C(=C/c6cccnc6)C(=O)C(C)(C)[C@@H]5CC[C@]43C)[C@@H]12`: -4.95% (active); for `CCCNNC(=O)/C=C/c1ccc(CNCCc2c(C)[nH]c3ccccc23)cc1`: 33.3% [2.5 µM].
Consider `NC1=NC(c2ccc(Cl)cc2)C2=C(N1)/C(=C/c1ccc(Cl)cc1)CCC2` (stereo not given), for which the growth is 64.8%.
In the case of `O=C(N/N=C/c1ccc([N+](=O)[O-])cc1)c1ccccc1Nc1cccc(C(F)(F)F)c1`, the growth was 108%.
The same measure for `N=C(N)c1ccc(-c2ccc(-c3cccs3)s2)cc1F`: -47.8% (active).
For the molecule `CNC(=O)c1nn(C)c2c1C(C)(C)Cc1cnc(Nc3ccc(N4CCN(C)CC4)cc3)nc1-2`, the growth is -27% (active).
Turning to `N#Cc1c(-c2ccccc2)nc(SCC(=O)Nc2nc(-c3ccc(Cl)cc3)cs2)[nH]c1=O`, the growth is 96.1%.
Under `COc1cc(C2CC(c3ccc(Cl)cc3)=NN2C(C)=O)ccc1Oc1ccnc2cc(Cl)ccc12` (stereo not given) stands 110%.
The same measure for `Cc1cc(C2(c3cc(C)c(O)cc3C)OS(=O)(=O)c3ccccc32)c(C)cc1O`: 87.8%; for `COc1ccc(-n2cc(-c3ccc(Cl)c(Cl)c3)[nH]c2=O)cc1OC`: 179%.
Consider `N#CN1CCC[C@H]1C(=O)N1CCc2c(-c3[nH]nc4ncccc34)cccc21`, for which the growth is -30.7% (active).
On to `CNC(=O)c1cc(Oc2ccc(NC(=O)Nc3ccc(Cl)c(OC(F)(F)F)c3)c(F)c2)ccn1`, for which the growth is 28.9%.
Under `COc1ccc(C2c3ccc4ccccc4c3Oc3nc(C)[nH]c(=O)c32)cc1` (stereo not given) stands 99.3%; under `O=c1[nH]c(=S)c2c(n1CCCO)CCC2`, 95.6%.
For `O=C(Nc1ccc(Cl)cc1)Nc1nc2ccc(OC(F)(F)F)cc2o1`, the growth was 83.3%.
Under `COc1cc(NC(=O)c2sc3nc4c(cc3c2N)C(O)CCC4)cc(OC)c1` (stereo not given) stands 73.2%.
The same measure for `Cc1cc(O)ccc1Sc1ccccc1[N+](=O)[O-]`: 115%; for `CC[C@H](C)[C@H]1NC(=O)[C@@H](N[C@](C)(O)[C@@H](N)CC(C)C)[C@@H](C)OC(=O)[C@H](Cc2ccc(OC)cc2)N(C)C(=O)[C@@H]2CCCN2C(=O)[C@H](CC(C)C)NC(=O)[C@@H](C)C(=O)[C@H](C(C)C)OC(=O)C[C@@H]1O`: -27.7% (active).
In the case of `CCCCCCCCSc1ncnc2c1ncn2CO`, the growth was 94.5%.
The same measure for `N/C(=N\O)c1cn(C2OC(CO)C(O)C2O)c2ncnc(N)c12` (stereo not given): -43.5% (active); for `COC(=O)/C=C1/SC(=NCc2ccccc2)N(CCc2c[nH]c3ccccc23)C1=O`: 79.8%.
Under `CC[n+]1c(/C=C/c2ccc(N3CCCC3)cc2)cccc1/C=C/c1ccc(N2CCCC2)cc1` stands -20.8% (active); under `O=C(Nc1cccc(-n2cc(-c3ccncc3)c(-c3ccc(O)c(Cl)c3)n2)c1)c1ccc(Cl)c(Cl)c1`, 33.9%; under `COc1cc(COC(=O)CCCCC[P+](c2ccccc2)(c2ccccc2)c2ccccc2)c(OC)c2c1OCO2`, -9.81% (active).
Under `C=C(C)Cn1c(SCC(=O)c2cccs2)nc2sc3c(c2c1=O)CCCC3` stands 63.2%.
On to `CCOC(=O)C(CC)n1c(=O)c2cc(OC)c(OC)cc2c2cnc3[nH]ccc3c21` (stereo not given), for which the growth is 62.1%.
The same measure for `Cc1cccc(C)c1NCc1nnc(-c2ccc(O)cc2)o1`: 111%; for `COc1cc2c(c(OC)c1OC)-c1ccc(N=NC(N)=S)c(=O)cc1[C@@H](NC(C)=O)CC2`: -17.7% (active); for `CC/C(=C(\c1ccc(Cl)cc1)c1ccc(OCCN2CCCCC2)cc1)c1ccc(O)cc1`: -40.4% (active).
Under `CC(=O)OC[C@H]1O[C@H](OC(C)=O)[C@H](NC(=O)/C=C/CCl)[C@@H](OC(C)=O)[C@@H]1OC(C)=O` stands 96.4%.
